ULK1 primary – inhibitors of human ULK1 kinase | O75385 | AlphaScreen Atg13 phosphorylation by ULK1, luminescence | inhibition, % at 5.96 µM | actives 1.9% (n = 30,000) | AID 1259251; in the data active = inhibition above about 43%;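 also: 0% = median of compound wells and 100% = no enzyme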
ASK1 primary – human ASK1 kinase inhibition, primary screen; AlphaScreen MKK6 phosphorylation by ASK1, luminescence; inhibition, % at 7.44 µM; actives 0.99% (n = 22,000); AID 1159602; in the data active = inhibition above about 35%;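 also: 0% = median of compound wells and 100% = no enzyme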
AlphaScreen intf – AlphaScreen optical interference dose response, ASK1 counter-screen | AlphaScreen TruHits beads, signal interference counterscreen | IC50, µM | actives 20% (n = 220) | shares compounds with ASK1 primary | AID 1159604;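 active = IC50 of 10 µM or lower in the counterscreen; inactive = IC50 above 10 µM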;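 also: loss of AlphaScreen light from TruHits beads alone with no ASK1 enzyme present; potency of signal reduction so a low IC50 flags an assay artifact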
The depositor's hits bear a star; i = inactive; · = no result given; ! = a repeat was not active. Compounds with a hit are over-represented: about 2.5% of the library has one in this group of screens.

SMILES	ULK1 primary	ASK1 primary	AlphaScreen intf
Cc1cnc(Nc2cccc(N(C)C)c2)nc1Nc1ccccc1	23	15	·
O=C(Nc1ccc2[nH]ncc2c1)c1cnccc1O[C@H]1CCN(Cc2ccccc2)C1	14	-11	·
Cn1cc(-c2cccc3cnc(Nc4ccc(-n5cnc(N6CCOCC6)n5)cc4)nc23)cn1	15	17	·
c1ccc(-n2cnc3c(Nc4ccc(N5CCOCC5)cc4)nc(Nc4cccnc4)nc32)cc1	11	40*	>16
O=C(NC1CC1)c1cnc(N2CCN(c3ccccn3)CC2)s1	12	0	·
Cc1nn(C)c(C)c1-c1cccc(C(=O)NCc2cccc(C(F)(F)F)c2)n1	-13	-6	·
Fc1cc(-c2nc(Nc3ccc(Cn4ccnc4)cc3)ncc2F)cc(N2CCOCC2)c1	26	13	·
O=C1CCCN1CCCNc1nc(N2CCc3ccccc3C2)nc2c1ncn2Cc1ccc(C(F)(F)F)cc1	-34	7	·
Cc1cc(NC2CCN(Cc3ccccc3)CC2)nc(Nc2cccc(N(C)C)c2)n1	21	50*	8.6*
CN(C)CCNc1onc(-c2ccnc(Nc3ccc(N4CCOCC4)cc3)c2)c1-c1ccc(F)cc1	14	33	·
c1ccc(OCCNc2nc(Nc3ccc(-n4ccnc4)cc3)nc3c2ncn3C2CCCCC2)cc1	14	49*	>20
c1cn(-c2ccc(Nc3nc4ncnc(Nc5ccc6c(c5)OCO6)c4[nH]3)cc2)cn1	11	39*	>22
CC(=O)c1cccc(-c2cccc(C(=O)Nc3ccccc3)c2)c1	0	-1	·
CCN(CC)c1nc(Nc2ccc(N3CCOCC3)cc2)nc(N2CCN(Cc3ccc4c(c3)OCO4)CC2)n1	8	43*	>19
N[C@@H]1CC[C@H](C(=O)Nc2ccc3cnccc3c2)C1	8	-2	·
O=C1CCCN1CCCNc1nc(Nc2cccnc2)nc2nc[nH]c12	6	-1	·
c1ccc(CN2CCC(Nc3nc(Nc4ccc(N5CCOCC5)cc4)nc4nc[nH]c34)CC2)cc1	18	36*	>20
O=C(Nc1cccc(F)c1N1CCC2(CC1)OCCO2)c1ccc(Br)o1	-9	-11	·
CC(C)n1cnc2c(NCCCN3CCCC3=O)nc(Nc3nccc4ccccc34)nc21	4	0	·
COc1ccc(CCNc2cc(C)nc(Nc3ccc(N4CCOCC4)cc3)n2)cc1	2	32	·
c1ccc2c(-c3nccc(Nc4ccc(N5CCOCC5)cc4)n3)csc2c1	-8	38*	>22
O=C(NCCc1ccc(O)cc1)c1cnc(Nc2ccc(-n3ccnc3)cc2)s1	-10	11	·
Cc1nccn1CC1CCc2c(c3ccccc3n2C)C1=O (stereo not given)	2	·	·
Cn1c(=O)[nH]c(N2CCC3(CC2)OCCO3)c(Cc2ccc(F)cc2Cl)c1=O	3	·	·
c1ccc2c(c1)OCC(c1nc(N3CCOCC3)c3cc(-c4cn[nH]c4)ccc3n1)O2 (stereo not given)	-50	37*	>19
SMILES	ULK1 primary	ASK1 primary	AlphaScreen intf
Cc1cnc(-c2ccc(C(=O)NC3CC3)cc2)nc1NCc1cccc(C(F)(F)F)c1	-15	-8	·
N#Cc1cc(-c2ccnc(Nc3cccc(N)c3)n2)ccc1N1CCCC1	41	19	·
FC(F)(F)c1ccc(Cn2cnc3c(NCCN4CCOCC4)nc(Nc4ccc5ncccc5c4)nc32)cc1	-19	-14	·
CN(C)c1cccc(Nc2nc(NCCc3ccc(O)cc3)c3ncn(-c4ccccc4)c3n2)c1	16	37*	>20
CN(C)c1cc(F)cc(-c2ccnc(Nc3ccc(-n4cnc(N5CCC(O)CC5)n4)cc3)n2)c1	-33	39*	>19
CC(C)n1cnc2c(Nc3ccccc3)nc(N3CCOCC3)nc21	17	2	·
COc1ccc(CNc2nc(Nc3ccc(OC)cc3)nc3c2ncn3C(C)C)cc1	-26	9	·
Cn1c(N2CCOCC2)nc2c1c(=O)n(Cc1ccc(Br)cc1)c(=O)n2C	7	·	·
CN(C)C(=O)c1ncccc1Nc1cc(Nc2ccc3c(c2)CC(=O)N3)ncc1C(F)(F)F	40	-11	·
NC(=O)c1cc2ccccc2cc1Nc1ccnc(Nc2ccc(N3CCOCC3)cc2)c1	-2	36*	>19
O=C(NCCCN1CCCC1=O)c1cc(Nc2ccc(N3CCOCC3)cc2)nc2ccccc12	4	4	·
Cc1nn(C)c(C)c1-c1nc(NCCOc2ccccc2)c2[nH]cnc2n1	-11	-2	·
FC(F)(F)c1cccc(CNc2nc(Nc3ccc(N4CCOCC4)cc3)nc3nc[nH]c23)c1	32	45*!	i
COc1cc2nc(Oc3ccccc3)nc(Nc3ccc(N4CCOCC4)cc3)c2cc1OC	-15	2	·
CS(=O)(=O)c1cccc(CNc2cc(Nc3ccc(N4CCCC4=O)cc3)ncc2C(F)(F)F)c1	24	14	·
c1cncc(CNc2nc(Nc3ccc(N4CCOCC4)cc3)nc3c2ncn3C2CCCCC2)c1	11	36*	>20
COc1cccc(OC)c1Oc1ncc(-c2ccc(F)cc2)cn1	8	·	·
CCCN1[C@H](C)c2sccc2/C(=C\CCO)[C@H]1c1cccc(Cl)c1	-5	5	·
c1cc(-n2cnc3c(Nc4ccc5c(c4)OCO5)nc(Nc4ccc(N5CCOCC5)cc4)nc32)cs1	29	50*	i
c1ccc(CN2CCC(Nc3ccnc(Nc4ccc5ncccc5c4)n3)CC2)cc1	-8	-2	·
FC(F)(F)c1ccc(Cn2cnc3c(NC4CCN(Cc5ccccc5)CC4)nc(Nc4ccc(N5CCOCC5)cc4)nc32)cc1	6	40*	i
c1cc(Nc2ccc3c(c2)OCO3)nc(N2CCN(Cc3ccc4c(c3)OCO4)CC2)n1	-30	37*	>20
CC(C)N(CCNC(=O)c1csc(N2CCN(Cc3ccc4c(c3)OCO4)CC2)n1)C(C)C	-3	1	·
COc1cc2nc(Nc3nccc4ccccc34)nc(Nc3ccc(N4CCOCC4)cc3)c2cc1OC	10	36*	i
CCCNc1cc(-c2ccc(OC)nc2)ncn1	-3	4	·
